Test results published in publication PMC7819943, “Rice protein-binding microarrays: a tool to detect cis-acting elements near promoter regions in rice”.
In all, about 39,000 sequences were measured (“fluorescence intensity (a.u.)”: median about 4,300, highest 2% from about 39,000 on). This is one part of a sample in which the highest values are shown more often than they occur.

Target: T1, OsSMF1 (Oryza sativa, UniProt Q6ZLB0 1-436)
T1 sequence: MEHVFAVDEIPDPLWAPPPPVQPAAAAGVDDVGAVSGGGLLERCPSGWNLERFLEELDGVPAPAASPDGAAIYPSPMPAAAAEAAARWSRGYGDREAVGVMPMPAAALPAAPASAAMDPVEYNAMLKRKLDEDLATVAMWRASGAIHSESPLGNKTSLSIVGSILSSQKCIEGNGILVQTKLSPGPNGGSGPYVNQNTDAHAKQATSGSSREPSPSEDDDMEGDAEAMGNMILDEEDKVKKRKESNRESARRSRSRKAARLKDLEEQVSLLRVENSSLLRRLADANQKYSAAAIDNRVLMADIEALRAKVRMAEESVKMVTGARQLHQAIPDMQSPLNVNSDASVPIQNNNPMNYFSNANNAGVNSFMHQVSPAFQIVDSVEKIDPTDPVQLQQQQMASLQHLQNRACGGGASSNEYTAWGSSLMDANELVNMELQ
Assay: protein-binding microarray (RPBM); PBS, 2% BSA, 51.3 ng/ul salmon testes DNA, 50 uM zinc acetate, 200 nM TF, 25 C, 1 h; high values mean tight binding
Conditions: protein: recombinant; tags: N-terminal polyhistidine and DsRed monomer fusion (pET32a); chain copies: 2; label: CyDye5-dUTP incorporated in the synthesized complementary strand; 3' TTTTT single-stranded linker to array surface; dsDNA, one strand shown
In short: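 The binding signal for each feature is its fluorescence intensity in arbitrary units. An Axon 4000B scanner was used to read a custom Agilent array that had been made double-stranded with Cy5-dUTP primer extension, blocked with 2% BSA, incubated at 25 °C for 1 h with 200 nM protein in PBS, 2% BSA, salmon testes DNA and 50 µM zinc acetate, and washed. The protein was an N-terminal polyhistidine–DsRed transcription factor fusion from E. coli BL21-CodonPlus, purified on Ni–NTA.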

Sequence | binding signal
TACTTAGCTAGCTAATCGCGTTGCTCTTTCTCGTACTATACGGAGTCACCTAGTGCAG | 20400 fluorescence intensity (a.u.)
ACTAGGATGTCACAACAGCCAAACCATCCATATACTGCCACGGAGTCACCTAGTGCAG | 3170 fluorescence intensity (a.u.)
CACGGACGCAAGGGGCCTGCTAAGCCTCTACAACGCAGCGCGGAGTCACCTAGTGCAG | 41800 fluorescence intensity (a.u.)
TATAAATTAATATGTAGTATATCACTTCATAAGTTTAAATCGGAGTCACCTAGTGCAG | 39300 fluorescence intensity (a.u.)
ATACTTGGACTATTCTCTTTCGGAAACTTGACTAGTTACACGGAGTCACCTAGTGCAG | 43200 fluorescence intensity (a.u.)
ACAATGTTCCGGGTCTTATATTGCCAAATCAGTGACGTACCGGAGTCACCTAGTGCAG | 59800 fluorescence intensity (a.u.)
GGTCAAGAGCGCATCCAGCATGTCGTCGTGTACCTGACCGCGGAGTCACCTAGTGCAG | 3720 fluorescence intensity (a.u.)
TAACTTTGGAACAGGCTGATAAGGGTGGATCCTGCGGTTGCGGAGTCACCTAGTGCAG | 3440 fluorescence intensity (a.u.)
TCCCAATTGACTAGAGGATGCTTCAGAGATGAAAACATGGCGGAGTCACCTAGTGCAG | 3190 fluorescence intensity (a.u.)
CGCGATCCTGACAGTATATTCTATCTTTGACACAGTCTGACGGAGTCACCTAGTGCAG | 3320 fluorescence intensity (a.u.)
TCCGCCGTCGCCGCTCCGTCCATCGCCCGCCGTCACCGCCCGGAGTCACCTAGTGCAG | 4040 fluorescence intensity (a.u.)
ATCCATAACTATGTAACGTCATAGCCACCCAGCCTCGCTTCGGAGTCACCTAGTGCAG | 5580 fluorescence intensity (a.u.)
GGAAATAGTAAATAGCTACTACCAAGCCATAAGCTTACTACGGAGTCACCTAGTGCAG | 17900 fluorescence intensity (a.u.)
GATATAATTGCCACGTAAGCGCCACGTCAATGCCACGTGCCGGAGTCACCTAGTGCAG | 52100 fluorescence intensity (a.u.)
ACACGTGGGACCCACGTGGGTCCCATGCTGACTCAGCTGCCGGAGTCACCTAGTGCAG | 28100 fluorescence intensity (a.u.)
TGGATTTTGCACCGATCGCACCACGTCTCCGTCTGTTTGCCGGAGTCACCTAGTGCAG | 4240 fluorescence intensity (a.u.)
TTATTTTAGTGCCACGTAAGCGACACGTCGATGCCACATGCGGAGTCACCTAGTGCAG | 23000 fluorescence intensity (a.u.)
TCAGGTGAAATCTGCTTCAGCCATATTCATTGGTAATCAGCGGAGTCACCTAGTGCAG | 3600 fluorescence intensity (a.u.)
GGGCCCCACAACCACCCCATAAATAAAGCAACACAACAACCGGAGTCACCTAGTGCAG | 53000 fluorescence intensity (a.u.)
GAATTTACTTTAGCGGAGATTGAGCACTTTGTGGACCCAGCGGAGTCACCTAGTGCAG | 52400 fluorescence intensity (a.u.)
TATGATTTTAAATTCGTCATACTCTAGTTAGCCTAGAAAACGGAGTCACCTAGTGCAG | 3430 fluorescence intensity (a.u.)
AGTTTTGTACGCATGTGTGGCGCTGACGTCATGCCCGATCCGGAGTCACCTAGTGCAG | 18000 fluorescence intensity (a.u.)
CCCTCGCCGCCACGGCGAACCCCTCGCCGCCGCCACCGCCCGGAGTCACCTAGTGCAG | 3570 fluorescence intensity (a.u.)

Sequence | binding signal
GAGAGAAGAGGGGAAAAGAGAGAGGAGTTTGATGACGTGGCGGAGTCACCTAGTGCAG | 39300 fluorescence intensity (a.u.)
CCGCGGCCACCTGGCCTACCTCGCCTCTCCCGTGGGCCCCCGGAGTCACCTAGTGCAG | 3240 fluorescence intensity (a.u.)
TTTTGGTCATTTTACCATATGACTTTGTTTTGGTAATTTGCGGAGTCACCTAGTGCAG | 3210 fluorescence intensity (a.u.)
TTAGGCCAAGTATGGGGTTGGGGCTATGGAGGAGAAGGGCCGGAGTCACCTAGTGCAG | 3320 fluorescence intensity (a.u.)
GCCACCGCTGCATCATCCCGCCTGTCTGCCTGCGCGCGCCCGGAGTCACCTAGTGCAG | 3430 fluorescence intensity (a.u.)
GCCGCCGCTCCCTCCCAATGACCCGCCGGATCTCCTAGTGCGGAGTCACCTAGTGCAG | 3160 fluorescence intensity (a.u.)
CTACTGACACGTAGGTGCCACCATGGCATGCCACGTCAGCCGGAGTCACCTAGTGCAG | 61500 fluorescence intensity (a.u.)
GAGAGGGGTGCGCAGTGTGTTGTGGTGGTGCACATGACGGCGGAGTCACCTAGTGCAG | 3510 fluorescence intensity (a.u.)
CCGTTGAATGTGCCAGACAAACTGAGTGTAATTTAATATTCGGAGTCACCTAGTGCAG | 65100 fluorescence intensity (a.u.)
TCTTCCCGCTCGCCACGTCAGCGCCATGTGAGCAAAACTACGGAGTCACCTAGTGCAG | 15500 fluorescence intensity (a.u.)
AAAATTATGTTGTCATTTTAATATATTTGAATAATACATTCGGAGTCACCTAGTGCAG | 3560 fluorescence intensity (a.u.)
TTTGCCCATTTTATTCCCTTGCGTCATCCATTTACTGCTTCGGAGTCACCTAGTGCAG | 13800 fluorescence intensity (a.u.)
ATCGGCAAACGCGTTCCACCAAAACCCTCCACGTCAGCATCGGAGTCACCTAGTGCAG | 29800 fluorescence intensity (a.u.)
ATCTGTCTTTGTTTGAAATCAGATTGGTTCAAAACAAGCGCGGAGTCACCTAGTGCAG | 21900 fluorescence intensity (a.u.)
TTATAATATATATAATAAATAAATGTATGTTTACTTATAGCGGAGTCACCTAGTGCAG | 19300 fluorescence intensity (a.u.)
CGGTGGCGGGAACATGTGGGCGGTGGCAGGAGTGCAGGTGCGGAGTCACCTAGTGCAG | 3810 fluorescence intensity (a.u.)
CCGATCTCCACCACCACCACCACCACGCGGGCGCGCGCACCGGAGTCACCTAGTGCAG | 4580 fluorescence intensity (a.u.)
GAGGGGTTACGCGTTAGGCGCTGCCACGTGTATCGATCGGCGGAGTCACCTAGTGCAG | 21900 fluorescence intensity (a.u.)
CAAGACGGATTTATTAAGCCTAATTAATCTATCATTAGCGCGGAGTCACCTAGTGCAG | 4110 fluorescence intensity (a.u.)
ATTAACAATTCAATGGTTCTTGATGTGTTCTACTTAACCTCGGAGTCACCTAGTGCAG | 3260 fluorescence intensity (a.u.)
ATAAAATTGCCACATAAGCACCACGTCAATGCTATGTGGGCGGAGTCACCTAGTGCAG | 29700 fluorescence intensity (a.u.)
TTATATATCCCTGATAGCTGATTAGTTGGCACATCAGCATCGGAGTCACCTAGTGCAG | 3210 fluorescence intensity (a.u.)
CGGGAGGGGAGGGGAATGGATGTGGGGAGGAGAGAGACTGCGGAGTCACCTAGTGCAG | 4600 fluorescence intensity (a.u.)
